Test [1] relates to XIP peptide (Xip251-270) binding. The test can be described thus: small-molecule binders of XIP peptide, primary screen, biochemical, small-molecule microarray, fluorescence 635/667 nm, 0.1 µg/mL protein (AID 1182). The conditions noted are these: fluorescent protein binding, 635 nm, higher = more signal, called active from +8 up or from −8 down.
A further test concerns XIP peptide (Xip251-270). In words: small-molecule binders of XIP peptide, primary screen, biochemical, small-molecule microarray, fluorescence 635/667 nm, 0.5 µg/mL protein (AID 1183). The following applies: small-molecule microarray binding, fluorescence 635 nm; higher = more signal.
The nature of test [2]: Plasmodium falciparum growth inhibition, primary screen, strain 3D7, DAPI fluorescence, 100 nL (AID 1184).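 Further: parasites grown inside human red blood cells in medium with human serum.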 The conditions noted are these: P. falciparum 3D7 growth, 3 d, higher = more signal.
The target in test [3] is Homeobox protein Hox-A13 (Mus musculus) (UniProt Q62424). The test can be described thus: inhibitors of HoxA13-DNA binding, primary screen, biochemical, fluorescence polarization, labeled oligonucleotide (AID 1185). The conditions noted are these: 15 min, higher = more signal, called active from +8 up or from −8 down. For orientation: Polarisation of emitted light reports the rotation of a fluorescent probe.

A short description of test [4]: inhibitors of hydroxyurea-induced Chk1 phosphorylation, primary screen, imaging, HeLa, phospho-Chk1 antibody, percent positive cells (AID 1186). The conditions noted are these: hydroxyurea-induced phospho-Chk1 immunofluorescence imaging, higher = more signal.
A short description of test [5]: inhibitors of hydroxyurea-induced Chk1 phosphorylation, primary screen, imaging, HeLa, phospho-Chk1 nuclear intensity (AID 1187). The conditions noted are these: hydroxyurea-induced phospho-Chk1 immunofluorescence imaging, higher = more signal.

Molecules are shown by their SMILES. Calls of active or inactive are those of the source. Unless noted, how the calls were made is not given here.

Homeobox protein Hox-A13 (Mus musculus), sequence (Q62424 whole entry, looked up): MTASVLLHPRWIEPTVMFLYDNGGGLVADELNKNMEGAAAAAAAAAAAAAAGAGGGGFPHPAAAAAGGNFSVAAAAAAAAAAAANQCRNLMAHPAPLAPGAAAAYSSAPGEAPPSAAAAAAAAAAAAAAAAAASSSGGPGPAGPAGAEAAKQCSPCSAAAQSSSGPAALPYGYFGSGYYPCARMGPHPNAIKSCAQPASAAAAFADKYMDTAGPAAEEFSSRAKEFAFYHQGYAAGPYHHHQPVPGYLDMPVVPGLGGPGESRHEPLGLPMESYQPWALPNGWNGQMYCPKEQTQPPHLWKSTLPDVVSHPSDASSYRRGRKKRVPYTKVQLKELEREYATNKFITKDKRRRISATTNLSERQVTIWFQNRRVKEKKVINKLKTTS

As for `C=CCNC(=O)[C@@H]1[C@H]2C(=O)O[C@H](c3ccccc3)[C@H](c3ccccc3)N2[C@H](c2ccc(O)cc2)[C@@]12C(=O)N(C(=O)OCCOC)c1ccc(C#CC3(O)CCCCCC3)cc12`, the results for the composite z-score (in test [1]; with XIP peptide (Xip251-270)) were 0.0275 (inactive) and 0.557, respectively. Further, the z-score is 0.359 in test [2], 0.16 (inactive) in test [3], -0.209 (inactive) in test [4] and -0.468 (inactive) in test [5].
On to `C=C(/C(=C/C[C@H](OC(C)=O)c1cccc(OCCO)c1)c1cnc2ccccc2c1)C(C)C`, for which the composite z-score was -0.328 (inactive) in test [1] and -0.179 in the test with XIP peptide (Xip251-270). For the same compound, the z-score in test [2] is -1.28; in test [3], -4.29 (inactive); in test [4], -0.192 (inactive); in test [5], -0.139 (inactive).
Consider `COCCCNC(=O)[C@]1(CCS(=O)(=O)c2ccccc2)N=C(c2ccc(OCCCO)cc2)O[C@@H]1c1ccccc1CN=[N+]=[N-]`, for which the composite z-score is 1.51 (inactive) in test [1] and 0.814 with XIP peptide (Xip251-270). The z-score in test [2] was -2.3; in test [3], -3.61 (inactive); in test [4], -0.684 (inactive); in test [5], -0.618 (inactive).
Regarding `C=C(C)[C@@H]1CC=C(C(O)C2C=CC3C(=O)N(c4ccccc4)C(=O)C3N2Nc2ccccc2F)CC1` (some centres not stated), the composite z-score in test [1] was 0.301 (inactive); in the test with XIP peptide (Xip251-270), 0.656. In addition, the z-score in test [2] is -0.282; in test [3], -1.52 (inactive); in test [4], 0.749 (inactive); in test [5], 0.372 (inactive).
With `O=c1n(-c2ccccc2)c(=O)n2n1CC(COc1ccccc1)=C([C@H](O)CCc1ccccc1)[C@@H]2CO`, the composite z-score was 0.0148 (inactive) in test [1] and -0.407 with XIP peptide (Xip251-270). Also, the z-score in test [2] was -0.601; in test [3] it was -7.77 (inactive); in test [4], -0.268 (inactive); in test [5], 0.771 (inactive).
As for `COCCCNC(=O)[C@@]1(Cc2ccccc2N=[N+]=[N-])N=C(c2ccc(OCCCO)cc2)O[C@H]1c1ccccc1`, the values for the composite z-score (in test [1]; in the test with XIP peptide (Xip251-270)) were 0.226 (inactive) and 0.818, respectively. Also, the z-score in test [2] is -2.49; in test [3], -5.46 (inactive); in test [4], 0.0251 (inactive); in test [5], 0.285 (inactive).
For the compound `CCCC[C@@H]1C[C@H]1[C@@H](NC(=O)c1ccccc1)c1ccc(C(F)(F)F)cc1`, the composite z-score is 2.28 (inactive) in test [1] and -1.51 with XIP peptide (Xip251-270). In addition, the z-score is 0.011 in test [2], 0.0892 (inactive) in test [3], -0.27 (inactive) in test [4] and -0.226 (inactive) in test [5].
`CCOC(=O)C[C@H]1[C@H](OC(=O)c2cc3ccccc3oc2=O)[C@@H](NC(=O)c2ccc(-c3ccccc3)cc2)c2cc(OCCCO)ccc2N1C(=O)c1ccccc1`: the composite z-score in test [1] is 0.411 (inactive); with XIP peptide (Xip251-270) it was 0.701. In addition, the z-score is -1.95 in test [2], 0.455 (inactive) in test [3], 0.443 (inactive) in test [4] and 0.769 (inactive) in test [5].
For the compound `COC(=O)[C@@]1(Cc2ccc(F)cc2)[C@H]2c3cc(C(=O)N4CCCC4)n(CCN4CNCC4=O)c3C[C@H]2CN1C(=O)c1ccccc1`, the composite z-score is 0.207 (inactive) in test [1] and 0.632 with XIP peptide (Xip251-270). For the same compound, the z-score was -1.65 in test [2], -5.84 (inactive) in test [3], 0.191 (inactive) in test [4] and 0.44 (inactive) in test [5].
Regarding `COCCOC(=O)N1C(=O)[C@@]2(c3cc(C#Cc4ccc(OC)cc4)ccc31)[C@H](C(=O)Nc1nc3ccccc3s1)[C@H]1C(=O)O[C@H](c3ccccc3)[C@H](c3ccccc3)N1[C@@H]2c1ccc(O)cc1`, the figures for the composite z-score (in test [1]; in the test with XIP peptide (Xip251-270)) were -0.363 (inactive) and 0.748, respectively. Also, the z-score in test [2] is -1.89; in test [3], -0.829 (inactive); in test [4] it was -0.519 (inactive); in test [5] it was -0.999 (inactive).
With `O=C(NCC(F)(F)F)[C@@H]1c2ccccc2C(=O)N(Cc2cc(F)cc(C(F)(F)F)c2)[C@H]1c1ccc(CO)cc1`, the composite z-score in test [1] is 0.0811 (inactive); in the test with XIP peptide (Xip251-270), 0.663. Also, the z-score is -1.25 in test [2], -2.64 (inactive) in test [3], -0.0626 (inactive) in test [4] and -0.205 (inactive) in test [5].
As for `CCOC(=O)C[C@H]1[C@H](OC(=O)c2cc3ccccc3oc2=O)[C@@H](NC(=O)c2ccc(-c3ccccc3)cc2)c2cc(OCCCO)ccc2N1C(=O)c1ccc2ccccc2n1`, the composite z-score in test [1] was 0.155 (inactive); with XIP peptide (Xip251-270), 0.339. Further, the z-score is -0.949 in test [2], -2.27 (inactive) in test [3], -0.359 (inactive) in test [4] and -0.583 (inactive) in test [5].
Regarding `CCCCCCCCCCC(O)C1C=CC2C(=O)N(C)C(=O)C2N1NC(=O)OC(C)(C)C` (configuration not stated), the composite z-score in test [1] was 0.0658 (inactive); in the test with XIP peptide (Xip251-270), 0.502. In addition, the z-score in test [2] is -0.451; in test [3] it was -2.93 (inactive); in test [4], 1.91 (inactive); in test [5], 1.4 (inactive).
In the case of `C=CC[C@@]1(C(=O)N2CCOCC2)N=C(c2ccc(OCCCO)cc2)O[C@@H]1c1ccccc1CN=[N+]=[N-]`, the composite z-score in test [1] was 0.74 (inactive); with XIP peptide (Xip251-270), 0.758. Moreover, the z-score in test [2] was -2.26; in test [3], -5.78 (inactive); in test [4], 0.0151 (inactive); in test [5], 0.349 (inactive).
As to `[N-]=[N+]=NCc1ccccc1C[C@@]1(C(=O)NCc2ccccc2)N=C(c2ccc(OCCCO)cc2)O[C@@H]1c1ccccc1N=[N+]=[N-]`, the composite z-score was 0.047 (inactive) in test [1] and 0.558 in the test on XIP peptide (Xip251-270). Also, the z-score in test [2] is -2.37; in test [3], 0.321 (inactive); in test [4], -0.299 (inactive); in test [5], -0.147 (inactive).
As for `O=C1C=C(c2ccccc2)C(=O)c2ccc([C@H]3Oc4ccccc4S(=O)(=O)N4CCC[C@@H]34)cc21`, the composite z-score is -0.668 (inactive) in test [1] and 0.468 with XIP peptide (Xip251-270). The z-score in test [2] was -3.17; in test [3], -3.05 (inactive); in test [4], 0.808 (inactive); in test [5], 0.885 (inactive).
As to `COC(=O)C1=CC(CCCO)=CC(C2CC2)N(C)C=C1C(=O)OC` (configuration not stated), the values for the composite z-score (in test [1]; in the test with XIP peptide (Xip251-270)) were 0.473 (inactive) and 0.16, respectively. Moreover, the z-score is 0.493 in test [2], -6.16 (inactive) in test [3], -0.68 (inactive) in test [4] and -1.04 (inactive) in test [5].
Consider `O=C1NC(=O)C2C1C=CC(C(O)c1ccco1)N2Nc1ccccn1` (configuration not stated), for which the composite z-score in test [1] is -0.409 (inactive); in the test on XIP peptide (Xip251-270) it was -0.195. For the same compound, the z-score in test [2] is 1.36; in test [3] it was -3.55 (inactive); in test [4], 0.0556 (inactive); in test [5], -0.0488 (inactive).
Consider `COCCCNC(=O)[C@@]1(Sc2ccc(C)cc2)CC(=O)N(C2CCCCC2)[C@@H]1c1ccc(CO)cc1`, for which the composite z-score is -0.0795 (inactive) in test [1] and 0.421 with XIP peptide (Xip251-270). In addition, the z-score was -0.715 in test [2], -3.21 (inactive) in test [3], 0.317 (inactive) in test [4] and 0.592 (inactive) in test [5].
For the compound `CCC[C@@H]1C[C@@]1(CCC)[C@@H](NC(=O)OCc1ccccc1)c1ccc(-c2ccccc2)cc1`, the values for the composite z-score (in test [1]; in the test with XIP peptide (Xip251-270)) were -0.384 (inactive) and -0.237, respectively. In addition, the z-score in test [2] was -0.54; in test [3], -3.15 (inactive); in test [4], 0.977 (inactive); in test [5], 0.198 (inactive).
Consider `CC(C)C(=C=CC[C@H](O)c1ccc(OCCO)cc1)C[C@H](O)c1ccccn1`, for which the figures for the composite z-score (in test [1]; in the test with XIP peptide (Xip251-270)) were -0.0991 (inactive) and 0.909, respectively. For the same compound, the z-score is -2.06 in test [2], -5.38 (inactive) in test [3], -0.0725 (inactive) in test [4] and 0.223 (inactive) in test [5].
On to `COc1ccc(CCNC(=O)[C@@H]2c3ccccc3C(=O)N(Cc3cc(C(F)(F)F)cc(C(F)(F)F)c3)[C@H]2c2ccc(CO)cc2)cc1`, for which the composite z-score in test [1] is 0.381 (inactive); in the test on XIP peptide (Xip251-270), 0.649. Also, the z-score in test [2] was -1.17; in test [3], -2.92 (inactive); in test [4] it was -0.198 (inactive); in test [5] it was 0.173 (inactive).

For the origin of these results see PubChem BioAssay.
